Data from the supplement of paper PMC4466140.

Key:
Experiment in all cases: SPOT peptide array binding signal intensity (averaged, normalized) (arbitrary units (background-subtracted, floor 0; scale differs between SH3 domains)); higher = stronger binding of the SH3 domain to the peptide
[1] = target: AgAbp1
Method in brief: (§1)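 The binding signal is the normalized, background-subtracted spot intensity averaged over replicates; its arbitrary units differ between domains. It was obtained by incubating 10 μg/ml GST-fused SH3 domains from four yeast species overnight at 4°C in TBS-based blocking buffer on cellulose membranes with synthetic 15-mer peptides, cysteines replaced by serines, then detecting with anti-GST antibody, HRP anti-mouse secondary and luminol.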

[2] = target: AgBbc1
Method in brief: as §1

[3] = target: AgBem1-D1
Method in brief: as §1

[4] = target: AgBzz1-D1
Method in brief: as §1

[5] = target: AgBzz1-D2
Method in brief: as §1

[6] = target: AgCyk3
Method in brief: as §1

[7] = target: AgFus1
Method in brief: as §1

[8] = target: AgHof1
Method in brief: as §1

[9] = target: AgHse1
Method in brief: as §1

[10] = target: AgLsb1
Method in brief: as §1

[11] = target: AgLsb4
Method in brief: as §1

[12] = target: AgMyo5
Method in brief: as §1

[13] = target: AgNbp2
Method in brief: as §1

[14] = target: AgRvs167
Method in brief: as §1

[15] = target: AgSho1
Method in brief: as §1

[16] = target: AgSla1-D1-D2
Method in brief: as §1

[17] = target: AgSla1-D3
Method in brief: as §1

[18] = target: CaAbp1-D1
Method in brief: as §1

[19] = target: CaAbp1-D2
Method in brief: as §1

[20] = target: CaBbc1
Method in brief: as §1

[21] = target: CaBem1-D1
Method in brief: as §1

[22] = target: CaBzz1-D1
Method in brief: as §1

[23] = target: CaBzz1-D2
Method in brief: as §1

[24] = target: CaCyk3
Method in brief: as §1

[25] = target: CaFus1
Method in brief: as §1

[26] = target: CaHof1
Method in brief: as §1

[27] = target: CaHse1
Method in brief: as §1

[28] = target: CaLsb1
Method in brief: as §1

[29] = target: CaLsb4
Method in brief: as §1

[30] = target: CaMyo5
Method in brief: as §1

[31] = target: CaNbp2
Method in brief: as §1

[32] = target: CaRvs167
Method in brief: as §1

[33] = target: CaRvs167-3
Method in brief: as §1

[34] = target: CaSho1
Method in brief: as §1

[35] = target: CaSla1-D1-D2
Method in brief: as §1

[36] = target: CaSla1-D3
Method in brief: as §1

[37] = target: ScAbp1
Method in brief: as §1

[38] = target: ScBbc1
Method in brief: as §1

[39] = target: ScBem1-D1
Method in brief: as §1

[40] = target: ScBzz1-D1
Method in brief: as §1

[41] = target: ScBzz1-D2
Method in brief: as §1

[42] = target: ScCyk3
Method in brief: as §1

[43] = target: ScFus1
Method in brief: as §1

[44] = target: ScHof1
Method in brief: as §1

[45] = target: ScHse1
Method in brief: as §1

[46] = target: ScLsb1
Method in brief: as §1

[47] = target: ScLsb2
Method in brief: as §1

[48] = target: ScLsb3
Method in brief: as §1

[49] = target: ScLsb4
Method in brief: as §1

[50] = target: ScMyo3
Method in brief: as §1

[51] = target: ScMyo5
Method in brief: as §1

[52] = target: ScNbp2
Method in brief: as §1

[53] = target: ScPex13
Method in brief: as §1

[54] = target: ScRvs167
Method in brief: as §1

[55] = target: ScSho1
Method in brief: as §1

[56] = target: ScSla1-D1-D2
Method in brief: as §1

[57] = target: ScSla1-D3
Method in brief: as §1

[58] = target: SpAbp1-D1
Method in brief: as §1

[59] = target: SpBbc1
Method in brief: as §1

[60] = target: SpBzz1-D1
Method in brief: as §1

[61] = target: SpBzz1-D2
Method in brief: as §1

[62] = target: SpCyk3
Method in brief: as §1

[63] = target: SpHof1
Method in brief: as §1

[64] = target: SpHof1-2
Method in brief: as §1

[65] = target: SpHof1-3
Method in brief: as §1

[66] = target: SpHse1
Method in brief: as §1

[67] = target: SpLsb1
Method in brief: as §1

[68] = target: SpLsb4
Method in brief: as §1

[69] = target: SpMyo1
Method in brief: as §1

[70] = target: SpNbp2
Method in brief: as §1

[71] = target: SpPex13
Method in brief: as §1

[72] = target: SpRvs167
Method in brief: as §1

[73] = target: SpSla1-D1-D2
Method in brief: as §1

[74] = target: SpSla1-D3
Method in brief: as §1

Binder: AATTSTPPLPRRRAT
- SPOT peptide array binding signal intensity [1]: 73
- SPOT peptide array binding signal intensity [2]: 800
- SPOT peptide array binding signal intensity [3]: ≤ 0
- SPOT peptide array binding signal intensity [4]: 188
- SPOT peptide array binding signal intensity [5]: 53.5
- SPOT peptide array binding signal intensity [6]: 3
- SPOT peptide array binding signal intensity [7]: 5
- SPOT peptide array binding signal intensity [8]: 142
- SPOT peptide array binding signal intensity [9]: 21
- SPOT peptide array binding signal intensity [10]: 464
- SPOT peptide array binding signal intensity [11]: 5320
- SPOT peptide array binding signal intensity [12]: 12.5
- SPOT peptide array binding signal intensity [13]: ≤ 0
- SPOT peptide array binding signal intensity [14]: 591
- SPOT peptide array binding signal intensity [15]: ≤ 0
- SPOT peptide array binding signal intensity [16]: 6
- SPOT peptide array binding signal intensity [17]: ≤ 0
- SPOT peptide array binding signal intensity [18]: 142
- SPOT peptide array binding signal intensity [19]: 229
- SPOT peptide array binding signal intensity [20]: 1600
- SPOT peptide array binding signal intensity [21]: 11
- SPOT peptide array binding signal intensity [22]: 520
- SPOT peptide array binding signal intensity [23]: 362
- SPOT peptide array binding signal intensity [24]: 60.5
- SPOT peptide array binding signal intensity [25]: 68
- SPOT peptide array binding signal intensity [26]: 8.75
- SPOT peptide array binding signal intensity [27]: ≤ 0
- SPOT peptide array binding signal intensity [28]: 8.5
- SPOT peptide array binding signal intensity [29]: 5270
- SPOT peptide array binding signal intensity [30]: 8
- SPOT peptide array binding signal intensity [31]: 94
- SPOT peptide array binding signal intensity [32]: 700
- SPOT peptide array binding signal intensity [33]: 1
- SPOT peptide array binding signal intensity [34]: 7
- SPOT peptide array binding signal intensity [35]: 906
- SPOT peptide array binding signal intensity [36]: ≤ 0
- SPOT peptide array binding signal intensity [37]: 109
- SPOT peptide array binding signal intensity [38]: 726
- SPOT peptide array binding signal intensity [39]: 3
- SPOT peptide array binding signal intensity [40]: 10.5
- SPOT peptide array binding signal intensity [41]: 9
- SPOT peptide array binding signal intensity [42]: 16
- SPOT peptide array binding signal intensity [43]: ≤ 0
- SPOT peptide array binding signal intensity [44]: 9.75
- SPOT peptide array binding signal intensity [45]: 70
- SPOT peptide array binding signal intensity [46]: 232
- SPOT peptide array binding signal intensity [47]: 202
- SPOT peptide array binding signal intensity [48]: 6300
- SPOT peptide array binding signal intensity [49]: 2060
- SPOT peptide array binding signal intensity [50]: ≤ 0
- SPOT peptide array binding signal intensity [51]: ≤ 0
- SPOT peptide array binding signal intensity [52]: 20
- SPOT peptide array binding signal intensity [53]: 1080
- SPOT peptide array binding signal intensity [54]: 2000
- SPOT peptide array binding signal intensity [55]: ≤ 0
- SPOT peptide array binding signal intensity [56]: 760
- SPOT peptide array binding signal intensity [57]: 11
- SPOT peptide array binding signal intensity [58]: 16
- SPOT peptide array binding signal intensity [59]: 104
- SPOT peptide array binding signal intensity [60]: 877
- SPOT peptide array binding signal intensity [61]: ≤ 0
- SPOT peptide array binding signal intensity [62]: 9
- SPOT peptide array binding signal intensity [63]: 178
- SPOT peptide array binding signal intensity [64]: 78.5
- SPOT peptide array binding signal intensity [65]: 66.5
- SPOT peptide array binding signal intensity [66]: 8.25
- SPOT peptide array binding signal intensity [67]: 712
- SPOT peptide array binding signal intensity [68]: 4540
- SPOT peptide array binding signal intensity [69]: 113
- SPOT peptide array binding signal intensity [70]: 1.5
- SPOT peptide array binding signal intensity [71]: 3
- SPOT peptide array binding signal intensity [72]: 1970
- SPOT peptide array binding signal intensity [73]: 15.5
- SPOT peptide array binding signal intensity [74]: ≤ 0

Binder: LRWRHKFFLPAIAAI
- SPOT peptide array binding signal intensity [1]: 73
- SPOT peptide array binding signal intensity [2]: 14.2
- SPOT peptide array binding signal intensity [3]: 52.5
- SPOT peptide array binding signal intensity [4]: ≤ 0
- SPOT peptide array binding signal intensity [5]: ≤ 0
- SPOT peptide array binding signal intensity [6]: 0.5
- SPOT peptide array binding signal intensity [7]: 299
- SPOT peptide array binding signal intensity [8]: 9.38
- SPOT peptide array binding signal intensity [9]: 979
- SPOT peptide array binding signal intensity [10]: ≤ 0
- SPOT peptide array binding signal intensity [11]: 18.8
- SPOT peptide array binding signal intensity [12]: ≤ 0
- SPOT peptide array binding signal intensity [13]: 14.8
- SPOT peptide array binding signal intensity [14]: 1.17
- SPOT peptide array binding signal intensity [15]: 32
- SPOT peptide array binding signal intensity [16]: 2.5
- SPOT peptide array binding signal intensity [17]: 2.25
- SPOT peptide array binding signal intensity [18]: 312
- SPOT peptide array binding signal intensity [19]: 422
- SPOT peptide array binding signal intensity [20]: 13
- SPOT peptide array binding signal intensity [21]: 4.5
- SPOT peptide array binding signal intensity [22]: 23.2
- SPOT peptide array binding signal intensity [23]: 0.25
- SPOT peptide array binding signal intensity [24]: 1.5
- SPOT peptide array binding signal intensity [25]: 728
- SPOT peptide array binding signal intensity [26]: ≤ 0
- SPOT peptide array binding signal intensity [27]: 28.5
- SPOT peptide array binding signal intensity [28]: 0.25
- SPOT peptide array binding signal intensity [29]: 2.5
- SPOT peptide array binding signal intensity [30]: 4
- SPOT peptide array binding signal intensity [31]: 116
- SPOT peptide array binding signal intensity [32]: 12.8
- SPOT peptide array binding signal intensity [33]: 24
- SPOT peptide array binding signal intensity [34]: 228
- SPOT peptide array binding signal intensity [35]: ≤ 0
- SPOT peptide array binding signal intensity [36]: 3.12
- SPOT peptide array binding signal intensity [37]: 53.5
- SPOT peptide array binding signal intensity [38]: 0.875
- SPOT peptide array binding signal intensity [39]: 9.5
- SPOT peptide array binding signal intensity [40]: 4.5
- SPOT peptide array binding signal intensity [41]: 14.2
- SPOT peptide array binding signal intensity [42]: 18.5
- SPOT peptide array binding signal intensity [43]: 209
- SPOT peptide array binding signal intensity [44]: 1.25
- SPOT peptide array binding signal intensity [45]: 1040
- SPOT peptide array binding signal intensity [46]: 0.25
- SPOT peptide array binding signal intensity [47]: ≤ 0
- SPOT peptide array binding signal intensity [48]: ≤ 0
- SPOT peptide array binding signal intensity [49]: 4.25
- SPOT peptide array binding signal intensity [50]: ≤ 0
- SPOT peptide array binding signal intensity [51]: ≤ 0
- SPOT peptide array binding signal intensity [52]: 20.2
- SPOT peptide array binding signal intensity [53]: ≤ 0
- SPOT peptide array binding signal intensity [54]: 1.5
- SPOT peptide array binding signal intensity [55]: 759
- SPOT peptide array binding signal intensity [56]: ≤ 0
- SPOT peptide array binding signal intensity [57]: ≤ 0
- SPOT peptide array binding signal intensity [58]: 166
- SPOT peptide array binding signal intensity [59]: 1.75
- SPOT peptide array binding signal intensity [60]: ≤ 0
